Screening results as filed in PubChem.
HTT cytoprotect – qHTS Multiplex Assay to Identify Dual Action Probes in a Cell Model of Huntington: Cytoprotection (ATP). PC12 HTT-Q103 induced, cytoprotection, ATP luminescence, 40 h. Potency, µM (doses to about 56.4 µM), for the others: cytoprotection (ATP increase), hits mostly activators. hit rate 0.14% among 230,000. AID 1471, 2008; active = well fitted curve in the direction sought with a large enough effect; inconclusive = small, poorly fitted or top-dose-only effect, or another doubt; inactive = no such curve, though single readings can be large; an effect the other way counts as inactive or inconclusive; note: % of control where 0% means no effect; nearly all actives have a fitted effect of over 45% in size
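Rat PC12, Q103 Htt exon1-GFP fusion, ecdysone promoter; tebufenozide inducer 100 nM final; compound titration; qHTS, 1500 cells/well; ATPlite luminescent read.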
Lamin A splicing – qHTS Assay for Modulators of Lamin A Splicing; HeLa LMNA splicing GFP/RFP minigene ratio, 48 h; hit rate 0.01% among 200,000; Potency, µM (series often up to 46.1 µM), for inactives: at the highest dose ratio change, negative = inhibition, most hits filed as inhibitors; active = well fitted inhibition curve with a large enough effect in the signal ratio, with a control signal flat, not every such curve was filed as active; inconclusive = small, poorly fitted or top-dose-only effect, or effect the other way, or a change in a side signal; the % refers to the signal ratio; note: % is set by controls: 0 for no effect and ±100 for the full control effect
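Read-out is the ratio of GFP to DsRed2 object intensity, acquired by 488 nm laser-scanning cytometry on HeLa lamin A-EGFP minigene reporter cells. Compound incubation 48 hrs at 37 °C in Opti-MEM with 2% FBS; DMSO 0.5% final.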
ALDH1A1 inh – qHTS Assay for Inhibitors of Aldehyde Dehydrogenase 1 (ALDH1A1). hit rate 7.3% among 220,000. Purified ALDH1A1, NADH fluorescence, propionaldehyde substrate. Aldehyde dehydrogenase 1A1 (Homo sapiens), P00352. Potency, µM (highest dose often 75.3 µM), for the others: at the top dose activity, negative = inhibition, actives largely listed as inhibitors. AID 1030, 2008;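 note: plate controls were no enzyme wells and a reference inhibitor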
HttQ103 aggreg – qHTS Multiplex Assay to Identify Dual Action Probes in a Cell Model of Huntington: Aggregate Formation (GFP); PC12 HttQ103-GFP aggregates, Acumen cytometry, 40 h; Potency, µM (series often up to 46.1 µM), inactives show at the top dose activity change, negative = inhibition, hits mostly inhibitors; hit rate 1.1% among 220,000; AID 1688, 2009; active = well fitted curve in the direction sought with a large enough effect; inconclusive = small, poorly fitted or top-dose-only effect, or another doubt; inactive = no such curve, though single readings can be large; an effect the other way counts as inactive or inconclusive; note: % is set by controls: 0 for no effect and ±100 for the full control effect; nearly all actives have a fitted effect of over 60% in size
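Compounds (qHTS titration) were added to PC12 cells expressing an ecdysone-driven HTT exon 1 Q103–GFP fusion after induction with 100 nM tebufenozide. Aggregate formation was measured as GFP objects in cell lysates.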
JMJD2E inh – qHTS Assay for Inhibitors of Human Jumonji Domain Containing 2E (JMJD2E); Potency, µM (series often up to 57.1 µM), inactives show at the top dose activity change, negative = inhibition, most hits filed as inhibitors; JMJD2E catalytic domain, FDH-coupled NADH fluorescence (FDH is formaldehyde dehydrogenase); AID 2147, 2009; hit rate 1.6% among 230,000;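 note: 0% = wells with enzyme and -100% = buffer wells without enzyme; nearly all actives have a fitted effect of over 50% in size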
Target sequence (B2RXH2 1-337 limits assumed): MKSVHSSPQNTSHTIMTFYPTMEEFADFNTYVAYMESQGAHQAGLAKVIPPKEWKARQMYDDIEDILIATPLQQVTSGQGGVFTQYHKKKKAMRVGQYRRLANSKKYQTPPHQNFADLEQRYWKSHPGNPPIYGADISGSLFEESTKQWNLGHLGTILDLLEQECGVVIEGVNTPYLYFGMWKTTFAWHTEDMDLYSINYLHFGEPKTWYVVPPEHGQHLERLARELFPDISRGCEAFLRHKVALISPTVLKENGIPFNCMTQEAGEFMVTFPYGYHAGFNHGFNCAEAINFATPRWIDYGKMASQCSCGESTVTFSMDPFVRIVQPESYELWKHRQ
HPGD block – qHTS Assay for Inhibitors of HPGD (15-Hydroxyprostaglandin Dehydrogenase) | 15-hydroxyprostaglandin dehydrogenase [NAD(+)] (Homo sapiens), P15428 | purified HPGD, NADH fluorescence kinetic, PGE2 substrate | Potency, µM, inactives show at the highest dose activity change, negative = inhibition, most hits filed as inhibitors | hit rate 4.3% among 150,000 | AID 894, 2007; note: % is set by controls: 0 for no effect and ±100 for the full control effect
Target sequence (P15428 whole entry, looked up): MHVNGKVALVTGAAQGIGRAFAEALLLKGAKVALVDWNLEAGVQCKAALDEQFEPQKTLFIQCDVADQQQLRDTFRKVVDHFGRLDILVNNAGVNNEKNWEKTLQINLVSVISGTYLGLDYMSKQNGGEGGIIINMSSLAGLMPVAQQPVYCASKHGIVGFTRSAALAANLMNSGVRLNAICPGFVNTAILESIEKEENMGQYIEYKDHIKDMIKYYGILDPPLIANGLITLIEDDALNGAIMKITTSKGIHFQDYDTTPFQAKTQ
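NADH formation kinetics: reaction with 30 uM PGE2 and 1 mM NAD+ (final), 20 nM enzyme, Tris-HCl pH 8 with Tween 20, after 15 min compound preincubation at room temperature. Fluorescence change, last versus first of five reads.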
* hit, by the source's call; ? = inconclusive; nt = no result given; ! = a repeat was not active; [ ] = dose if it differs, or a comment. Hits are enriched below; roughly 9.2% of the tested compounds scored in any of these assays. Unless noted, calls come from the whole dose curve; as a rule, active = well fitted inhibition curve with a large enough effect (not every such curve was filed as active); inconclusive = small, poorly fitted or top-dose-only effect, or another doubt; inactive = no such curve, though single readings can be large or run the other way. Potency is the fitted concentration of half-maximal effect.

SMILES	HTT cytoprotect	Lamin A splicing	ALDH1A1 inh	HttQ103 aggreg	JMJD2E inh	HPGD block
CCC(=O)N[C@@H]1Cc2ccccc2[C@@H](c2ccccc2)C1	?	nt	-8%	nt	1%	-2%
COCCCNC(=S)N1CCN(c2ccc([N+](=O)[O-])cc2)CC1	9%[10 µM]	?	28µM*	-23%	14%	-8%
CCCn1c(N2CCN(C(=O)NCc3ccccc3)CC2)nc2ccccc21	27%[10 µM]	nt	nt	16%[9.22 µM]	-11%	nt
O=C(NC(=S)Nc1cnc2ccccc2c1)c1ccccc1	21%[10 µM]	?	?	-6%	?	nt
COc1ccc(-c2nc(=S)c3c([nH]2)Oc2ccc(C)cc2C3)cc1O	nt	?	4%	6%	4%	-18%
O=[N+]([O-])c1cc(/C=N/O)ccc1N1CCCC1	-21%	?	11µM*	-3%	-6%	nt
CN(C)c1nc(OCCNC(=O)Nc2ccccc2)nc(N2CCCCC2)n1	6%[10 µM]	nt	0.89µM*	-1%[9.22 µM]	1%	nt
CCN(CC(=O)Nc1ccccc1Br)Cc1nc2ccccc2c(=O)[nH]1	7%	9%	9%	23%	-4%	-4%
CSCCC(NC(=O)c1ccc(C)o1)C(=O)O (stereo not drawn)	-14%[10 µM]	11%	16µM*	-2%	-1%	-11%
CC(C)(C)OC(=O)N1CCC(c2c(C(=O)N3CCN(c4ccccc4F)CC3)cnn2C(C)(C)C)CC1	nt	4%[46 µM]	nt	nt	nt	nt
Cn1cccc1C(=O)OCC(=O)c1cc2ccccc2o1	1%[10 µM]	-2%	?	3%	-2%	28µM*
O=C(C[n+]1ccc(C(=O)NCc2ccccc2)cc1)c1ccc2c(c1)OCCO2	-15%	nt	3.5µM*	25%	?	nt
O=C(c1csnn1)N1CCC2(CCCN(c3ncccn3)C2)CC1	6%	nt	?	nt	nt	-12%
NS(=O)(=O)c1ccc(NCc2nc3ccccc3[nH]2)cc1	-1%[10 µM]	nt	0%[13.5 µM]	nt	nt	-4%
COc1cc(SC)ccc1C(=O)N1CCCCCC1	34%[10 µM]	?	6%	-22%	-6%	3.2µM*
Cc1cc[n+](-c2[nH]c(=O)sc2/C=N/N=C(\[O-])CCn2c3ccccc3c3ccccc32)cc1	4%[10 µM]	nt	-9%	6%[9.22 µM]	-16%	nt
CCc1cccc(C)c1NC(=S)NCC1CCN(c2ccc(OC)cc2)C1 (stereo not drawn)	5%[10 µM]	nt	10µM*	-11%	?	nt
O=C1NC(=O)c2cc([N+](=O)[O-])ccc21	0%	nt	2%	nt	nt	-9%
Cc1cc(=O)[nH]c(-c2ccc(C(F)(F)F)cc2)n1	11%[10 µM]	nt	2%	4%[9.22 µM]	2%	nt
CN(Cc1ccccc1)c1ncc(C=O)s1	-10%	nt	7.1µM*	-20%	?	nt
Cc1nnc(C)c2c(C)n(Cc3ccc4c(c3)OCO4)c(C)c12	21%[10 µM]	-11%	-14%	12%	22µM*	-17%
O=C(Cc1cccs1)N1CCN(c2cccc(Cl)c2)CC1	31%[10 µM]	19%[46 µM]	6%	-19%[9.22 µM]	?	nt
COc1ccc2c(c1)nc(SCC(=O)c1ccc(Br)s1)n2C	?	-2%	28µM*	3%	-5%	?
C#Cc1cccc(NC(=O)c2ccc(Cl)cc2Cl)c1	-1%[10 µM]	nt	1%	5%[9.22 µM]	-3%	nt
COC(=O)[C@@]1(Cc2ccc(OC)cc2)[C@H]2c3cc(C(=O)N(C)C)n(Cc4ccc(Cl)c(C(F)(F)F)c4)c3C[C@H]2CN1C(=O)c1ccccc1	?	nt	-9%	nt	14%	-9%
SMILES	HTT cytoprotect	Lamin A splicing	ALDH1A1 inh	HttQ103 aggreg	JMJD2E inh	HPGD block
CC(C)NC(=O)c1cc2c(-c3ccc(Cl)cc3)nn(C)c2s1	-26%	14%	?	23%	8.9µM*	-28%
COc1ccc(Cn2nnnc2C(c2cc(OC)ccc2OC)N2CCC(C(N)=O)CC2)cc1 (stereo not drawn)	16%[10 µM]	?	14µM*	?	-3%	-5%
O=C(CCCOc1ccc(Cl)cc1)N1CCCCCC1	-3%	-16%	7.9µM*	?	-5%	2.2µM*
CCCCOc1ccc(C(=O)N2CCCC2C(=O)O)cc1 (stereo not drawn)	-21%[10 µM]	5%	-1%	-41%	-2%	-18%
COc1ccc(N2CC(NC(=O)/C=C\c3ccccc3)CC2=O)cc1OC (stereo not drawn)	nt	-2%[46 µM]	nt	nt	nt	nt
Fc1ccc(CN(Cc2ccccc2)C(c2cccs2)c2nnnn2C2CCCCC2)cc1 (stereo not drawn)	-2%	-18%	3%	25µM*	-5%	-3%
CC(=O)Nc1cc(-c2nn(C)c(=O)c3ccccc23)ccc1N1CCOCC1	-11%	-12%	?	31%	0%	-15%
COC1=CC(=O)C(O)=C/C1=C\C=C\c1ccccc1	nt	?	13µM*	nt	13µM*	11µM*
CCOC(=O)C1=C(C)N=C2SC(C)C(=O)N2C1c1cccc(F)c1 (stereo not drawn)	25µM*	7%	-13%	5%	-3%	-4%
Cc1cc(C)c(C#N)c(SCc2nnc(-c3ccccc3)o2)n1	1%[10 µM]	?	1%	18%	?	4µM*
COc1cccc(CNC(=O)C(=O)NCC2CCCO2)c1 (stereo not drawn)	11%[10 µM]	-6%	-10%	3%	-3%	-4%
CCOC(=O)Cc1csc(NC(=O)NC2(C(F)(F)F)Oc3ccccc3O2)n1	-21%	-5%	-16%	-2%[9.22 µM]	?	35µM*
O=C(c1ccncc1)N1CCC2(CC1)CN(c1ccncc1)C2	?	nt	9%	nt	nt	-5%
N[C@H](CCC(=O)NCS(=O)(=O)O)C(=O)O	9%[1.9 µM]	nt	nt	nt	nt	nt
COC(=O)c1ccc(C#CC(NP(=O)(c2ccccc2)c2ccccc2)c2ccccc2)cc1 (stereo not drawn)	?	nt	?	nt	?	25µM*
O=S(=O)(Nc1cccc(Cl)c1)c1ccc2oc(=S)[nH]c2c1	-51%	nt	1µM*	16%	-9%	nt
Nc1nnc(-c2ccc(Cl)c(Cl)c2)s1	-15%[10 µM]	nt	?	-16%	?	nt
O=C(NNc1ccc(O)cc1)c1ccc(Br)cc1	-44%	nt	7.1µM*	-6%	?	nt
C(=N\Nc1nc(N2CCCCC2)nc(N2CCCCC2)n1)/c1c[nH]c2ccccc12	-5%[10 µM]	nt	-8%	5%[9.22 µM]	-2%	nt
COC(=O)[C@@]1(Cc2ccc(F)cc2)[C@@H]2[C@@H](CC(=O)[C@H]2CC(=O)C(=O)N(C)C)CN1C(=O)c1ccccc1	?	5%	20%	28%	16µM*!	-2%
